# What was measured:
# Assay in all cases: DAPPL (digital affinity profiling via proximity ligation, sequencing); 10 mM Tris-HCl pH 7.5, 50 mM NaCl, 1 mM DTT, 4% glycerol, room temperature, 30 min; GST-TFs on glutathione beads, 16-mer random dsDNA library, 0.1% formaldehyde crosslink after washing; high values mean tight binding
# [1] = target: T1, FEV (Homo sapiens, UniProt Q99581 1-238); settings: protein: recombinant; tags: N-terminal GST; dsDNA, one strand shown
# T1 sequence: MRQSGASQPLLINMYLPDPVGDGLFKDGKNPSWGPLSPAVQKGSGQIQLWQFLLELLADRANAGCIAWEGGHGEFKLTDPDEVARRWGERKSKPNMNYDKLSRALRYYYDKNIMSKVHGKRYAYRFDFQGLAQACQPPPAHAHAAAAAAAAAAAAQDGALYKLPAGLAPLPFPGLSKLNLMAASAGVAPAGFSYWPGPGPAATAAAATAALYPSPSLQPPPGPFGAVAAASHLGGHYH
# Procedure, shortened: (§1)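 Beads coated with glutathione captured GST-fused human transcription factors that had been expressed in yeast, and the factors were then given DNA barcodes and pooled with a tag-only sample. The pools were incubated with 200 nmole of a random double-stranded 16-mer DNA library in Tris/NaCl/DTT/glycerol buffer for 30 min at room temperature, washed, crosslinked with 0.1% formaldehyde and proximity-ligated with BsaI/T4 ligase at 37 °C for 1 h. PCR amplification and Illumina NextSeq500 sequencing came last. Binding signal is each hexamer's read frequency for a factor divided by its frequency for the tag-only sample.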
# [2] = target: ETV5 (Homo sapiens, UniProt P41161 1-510); settings: protein: recombinant; tags: N-terminal GST; dsDNA, one strand shown
# Procedure, shortened: as §1
# [3] = target: HSF1 (Homo sapiens, UniProt Q00613 1-529); settings: protein: recombinant; tags: N-terminal GST; chain copies: 3; dsDNA, one strand shown
# Procedure, shortened: as §1
# [4] = target: T2, SPIC (Homo sapiens, UniProt Q8N5J4 1-248); settings: protein: recombinant; tags: N-terminal GST; dsDNA, one strand shown
# T2 sequence: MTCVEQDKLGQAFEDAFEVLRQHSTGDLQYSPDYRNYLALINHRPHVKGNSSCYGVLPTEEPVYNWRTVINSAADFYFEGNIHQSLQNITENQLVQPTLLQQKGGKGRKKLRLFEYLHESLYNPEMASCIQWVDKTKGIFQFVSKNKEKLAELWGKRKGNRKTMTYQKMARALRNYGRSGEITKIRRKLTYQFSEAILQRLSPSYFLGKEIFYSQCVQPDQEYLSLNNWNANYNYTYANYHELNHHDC
# Procedure, shortened: as §1
# [5] = target: ELF4 (Homo sapiens, UniProt Q99607 1-663); settings: protein: recombinant; tags: N-terminal GST; dsDNA, one strand shown
# Procedure, shortened: as §1
# [6] = target: T3, ELK4 (Homo sapiens, UniProt P28324-2 1-405); settings: protein: recombinant; tags: N-terminal GST; dsDNA, one strand shown
# T3 sequence: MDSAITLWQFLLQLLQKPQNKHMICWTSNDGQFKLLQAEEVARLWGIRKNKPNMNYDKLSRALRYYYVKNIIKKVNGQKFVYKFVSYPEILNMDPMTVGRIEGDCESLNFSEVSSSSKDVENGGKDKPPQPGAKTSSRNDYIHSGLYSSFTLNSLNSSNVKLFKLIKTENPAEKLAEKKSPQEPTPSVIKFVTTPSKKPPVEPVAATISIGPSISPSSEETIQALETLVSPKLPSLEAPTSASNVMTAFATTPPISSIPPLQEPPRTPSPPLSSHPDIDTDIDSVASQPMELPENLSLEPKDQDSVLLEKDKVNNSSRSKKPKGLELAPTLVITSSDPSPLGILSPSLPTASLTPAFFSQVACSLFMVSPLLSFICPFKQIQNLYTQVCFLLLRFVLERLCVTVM
# Procedure, shortened: as §1
# [7] = target: T4, ETV2 (Homo sapiens, UniProt O00321 1-342); settings: protein: recombinant; tags: N-terminal GST; dsDNA, one strand shown
# T4 sequence: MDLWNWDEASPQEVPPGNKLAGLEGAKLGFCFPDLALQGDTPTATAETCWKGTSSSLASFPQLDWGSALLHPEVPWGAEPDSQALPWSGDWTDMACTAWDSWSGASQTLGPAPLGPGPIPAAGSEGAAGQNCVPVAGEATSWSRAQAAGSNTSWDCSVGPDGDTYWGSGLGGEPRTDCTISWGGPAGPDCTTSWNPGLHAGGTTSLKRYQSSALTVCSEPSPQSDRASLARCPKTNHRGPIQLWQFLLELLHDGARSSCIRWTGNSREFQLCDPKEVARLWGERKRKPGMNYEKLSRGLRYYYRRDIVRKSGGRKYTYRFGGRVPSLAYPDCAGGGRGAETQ
# Procedure, shortened: as §1
# [8] = target: T5, ELF3 (Homo sapiens, UniProt P78545 1-371); settings: protein: recombinant; tags: N-terminal GST; dsDNA, one strand shown
# T5 sequence: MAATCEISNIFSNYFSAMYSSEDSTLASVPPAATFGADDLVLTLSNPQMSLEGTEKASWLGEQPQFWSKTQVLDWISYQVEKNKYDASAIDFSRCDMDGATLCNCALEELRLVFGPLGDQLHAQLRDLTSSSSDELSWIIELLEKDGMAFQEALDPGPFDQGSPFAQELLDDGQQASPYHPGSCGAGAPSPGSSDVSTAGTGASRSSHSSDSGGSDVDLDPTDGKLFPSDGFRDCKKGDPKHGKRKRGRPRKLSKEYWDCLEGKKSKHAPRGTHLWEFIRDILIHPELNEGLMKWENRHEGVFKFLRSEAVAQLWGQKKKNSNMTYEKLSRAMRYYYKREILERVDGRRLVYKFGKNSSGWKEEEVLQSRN
# Procedure, shortened: as §1
# [9] = target: CRX (Homo sapiens, UniProt O43186 1-299); settings: protein: recombinant; tags: N-terminal GST; dsDNA, one strand shown
# Procedure, shortened: as §1
# [10] = target: ETV1 (Homo sapiens, UniProt P50549 1-477); settings: protein: recombinant; tags: N-terminal GST; dsDNA, one strand shown
# Procedure, shortened: as §1
# [11] = target: T6, ERF (Homo sapiens, UniProt P50548 1-548); settings: protein: recombinant; tags: N-terminal GST; dsDNA, one strand shown
# T6 sequence: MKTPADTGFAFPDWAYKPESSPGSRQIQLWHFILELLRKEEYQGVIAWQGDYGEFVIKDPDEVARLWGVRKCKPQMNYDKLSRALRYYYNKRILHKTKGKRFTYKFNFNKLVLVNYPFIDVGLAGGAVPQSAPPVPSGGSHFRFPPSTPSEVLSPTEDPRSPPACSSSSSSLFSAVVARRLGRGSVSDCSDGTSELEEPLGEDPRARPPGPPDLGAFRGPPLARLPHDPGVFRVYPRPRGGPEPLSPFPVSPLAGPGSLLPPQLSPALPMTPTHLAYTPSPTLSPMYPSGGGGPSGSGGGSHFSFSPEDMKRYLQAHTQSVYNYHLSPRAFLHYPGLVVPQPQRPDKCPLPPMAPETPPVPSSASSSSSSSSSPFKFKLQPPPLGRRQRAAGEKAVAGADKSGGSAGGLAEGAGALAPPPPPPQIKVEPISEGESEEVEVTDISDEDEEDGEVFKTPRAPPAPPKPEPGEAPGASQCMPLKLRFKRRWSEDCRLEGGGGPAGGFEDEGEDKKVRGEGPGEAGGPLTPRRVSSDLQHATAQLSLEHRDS
# Procedure, shortened: as §1
# [12] = target: T7, ETV3L (Homo sapiens, UniProt Q6ZN32 1-361); settings: protein: recombinant; tags: N-terminal GST; dsDNA, one strand shown
# T7 sequence: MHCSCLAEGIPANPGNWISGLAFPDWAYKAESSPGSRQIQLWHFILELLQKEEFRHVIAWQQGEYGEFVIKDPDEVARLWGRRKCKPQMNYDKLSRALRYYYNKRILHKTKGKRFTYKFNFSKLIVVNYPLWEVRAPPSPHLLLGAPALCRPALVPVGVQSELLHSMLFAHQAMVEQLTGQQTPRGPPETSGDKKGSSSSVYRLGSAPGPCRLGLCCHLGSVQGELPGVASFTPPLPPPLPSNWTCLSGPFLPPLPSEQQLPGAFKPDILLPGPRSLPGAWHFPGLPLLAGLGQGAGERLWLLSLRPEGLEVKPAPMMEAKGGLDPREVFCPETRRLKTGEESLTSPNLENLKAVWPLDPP
# Procedure, shortened: as §1
# [13] = target: T8, ETS2 (Homo sapiens, UniProt P15036 1-469); settings: protein: recombinant; tags: N-terminal GST; dsDNA, one strand shown
# T8 sequence: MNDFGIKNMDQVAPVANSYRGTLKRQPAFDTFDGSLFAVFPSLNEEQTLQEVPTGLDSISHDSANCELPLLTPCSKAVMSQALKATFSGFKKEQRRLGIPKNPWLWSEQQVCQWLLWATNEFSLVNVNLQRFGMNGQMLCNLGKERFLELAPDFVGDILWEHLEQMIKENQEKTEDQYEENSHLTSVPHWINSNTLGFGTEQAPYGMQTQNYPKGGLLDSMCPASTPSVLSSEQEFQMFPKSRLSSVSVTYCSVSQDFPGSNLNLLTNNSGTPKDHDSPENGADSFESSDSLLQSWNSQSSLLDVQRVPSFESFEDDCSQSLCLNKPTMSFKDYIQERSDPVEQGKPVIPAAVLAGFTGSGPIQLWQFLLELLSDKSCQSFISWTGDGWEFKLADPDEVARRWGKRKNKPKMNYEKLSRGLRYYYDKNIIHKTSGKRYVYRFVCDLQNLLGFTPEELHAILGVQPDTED
# Procedure, shortened: as §1
# [14] = target: T9, SPDEF (Homo sapiens, UniProt O95238 1-335); settings: protein: recombinant; tags: N-terminal GST; dsDNA, one strand shown
# T9 sequence: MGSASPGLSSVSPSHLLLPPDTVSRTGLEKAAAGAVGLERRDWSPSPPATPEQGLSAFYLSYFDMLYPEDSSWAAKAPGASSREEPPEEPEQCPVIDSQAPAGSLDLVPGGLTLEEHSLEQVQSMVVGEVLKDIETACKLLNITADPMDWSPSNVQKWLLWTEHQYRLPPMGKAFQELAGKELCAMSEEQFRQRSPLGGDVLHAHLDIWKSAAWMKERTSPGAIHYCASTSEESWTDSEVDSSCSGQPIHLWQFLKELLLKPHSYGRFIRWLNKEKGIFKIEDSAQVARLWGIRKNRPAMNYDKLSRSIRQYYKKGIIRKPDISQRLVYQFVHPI
# Procedure, shortened: as §1
# [15] = target: T10, ETV7 (Homo sapiens, UniProt Q9Y603 1-341); settings: protein: recombinant; tags: N-terminal GST; dsDNA, one strand shown
# T10 sequence: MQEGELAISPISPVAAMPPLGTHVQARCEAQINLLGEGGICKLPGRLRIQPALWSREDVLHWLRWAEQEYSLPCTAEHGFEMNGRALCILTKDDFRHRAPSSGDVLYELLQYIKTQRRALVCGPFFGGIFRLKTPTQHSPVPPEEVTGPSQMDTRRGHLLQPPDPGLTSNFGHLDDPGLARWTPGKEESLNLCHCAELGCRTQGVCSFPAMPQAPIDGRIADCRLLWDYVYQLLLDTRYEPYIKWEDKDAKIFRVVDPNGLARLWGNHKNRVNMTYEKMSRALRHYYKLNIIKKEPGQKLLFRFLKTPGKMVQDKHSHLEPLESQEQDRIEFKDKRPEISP
# Procedure, shortened: as §1
# [16] = target: T11, ELF5 (Homo sapiens, UniProt Q9UKW6-2 1-255); settings: protein: recombinant; tags: N-terminal GST; dsDNA, one strand shown
# T11 sequence: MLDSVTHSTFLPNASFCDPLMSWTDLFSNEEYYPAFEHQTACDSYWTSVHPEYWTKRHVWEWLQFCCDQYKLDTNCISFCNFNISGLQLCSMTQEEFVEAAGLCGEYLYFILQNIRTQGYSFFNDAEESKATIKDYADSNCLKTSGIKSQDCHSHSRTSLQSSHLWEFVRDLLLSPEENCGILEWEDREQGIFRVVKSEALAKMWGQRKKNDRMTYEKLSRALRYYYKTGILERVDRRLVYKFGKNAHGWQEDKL
# Procedure, shortened: as §1
# [17] = target: T12, ETV3 (Homo sapiens, UniProt P41162-2 1-143); settings: protein: recombinant; tags: N-terminal GST; dsDNA, one strand shown
# T12 sequence: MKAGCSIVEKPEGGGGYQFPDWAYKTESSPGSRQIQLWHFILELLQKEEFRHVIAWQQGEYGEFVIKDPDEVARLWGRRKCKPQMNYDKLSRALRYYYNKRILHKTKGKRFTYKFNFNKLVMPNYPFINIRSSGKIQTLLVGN
# Procedure, shortened: as §1
# [18] = target: ETV6 (Homo sapiens, UniProt P41212 1-452); settings: protein: recombinant; tags: N-terminal GST; dsDNA, one strand shown
# Procedure, shortened: as §1
# Sequence of ETV6 (P41212 whole entry): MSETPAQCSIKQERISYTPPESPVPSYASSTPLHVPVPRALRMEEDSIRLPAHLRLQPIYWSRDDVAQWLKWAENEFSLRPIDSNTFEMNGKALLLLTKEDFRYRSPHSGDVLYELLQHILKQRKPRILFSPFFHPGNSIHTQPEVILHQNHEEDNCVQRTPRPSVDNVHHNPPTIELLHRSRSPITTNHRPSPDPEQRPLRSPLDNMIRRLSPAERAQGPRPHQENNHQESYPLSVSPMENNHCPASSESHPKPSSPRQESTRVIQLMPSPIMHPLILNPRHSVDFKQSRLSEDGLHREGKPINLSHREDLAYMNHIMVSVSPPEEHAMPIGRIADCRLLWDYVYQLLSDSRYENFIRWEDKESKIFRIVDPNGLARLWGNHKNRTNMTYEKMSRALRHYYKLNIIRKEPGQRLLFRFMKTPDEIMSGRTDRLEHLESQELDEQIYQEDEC
# Sequence of ETV5 (P41161 whole entry): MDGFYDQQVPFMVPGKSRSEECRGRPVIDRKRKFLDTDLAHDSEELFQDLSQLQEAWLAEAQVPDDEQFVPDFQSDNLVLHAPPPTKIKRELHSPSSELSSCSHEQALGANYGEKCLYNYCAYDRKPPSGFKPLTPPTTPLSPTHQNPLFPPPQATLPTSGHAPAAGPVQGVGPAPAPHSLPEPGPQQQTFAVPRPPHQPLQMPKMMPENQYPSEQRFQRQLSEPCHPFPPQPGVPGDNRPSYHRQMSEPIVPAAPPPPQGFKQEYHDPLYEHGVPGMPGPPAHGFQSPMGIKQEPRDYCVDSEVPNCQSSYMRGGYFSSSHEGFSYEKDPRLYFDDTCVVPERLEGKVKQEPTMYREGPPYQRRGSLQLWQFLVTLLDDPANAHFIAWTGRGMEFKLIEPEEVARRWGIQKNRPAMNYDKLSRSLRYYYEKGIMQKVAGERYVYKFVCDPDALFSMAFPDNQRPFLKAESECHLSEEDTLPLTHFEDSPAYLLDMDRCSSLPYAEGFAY
# Sequence of HSF1 (Q00613 whole entry): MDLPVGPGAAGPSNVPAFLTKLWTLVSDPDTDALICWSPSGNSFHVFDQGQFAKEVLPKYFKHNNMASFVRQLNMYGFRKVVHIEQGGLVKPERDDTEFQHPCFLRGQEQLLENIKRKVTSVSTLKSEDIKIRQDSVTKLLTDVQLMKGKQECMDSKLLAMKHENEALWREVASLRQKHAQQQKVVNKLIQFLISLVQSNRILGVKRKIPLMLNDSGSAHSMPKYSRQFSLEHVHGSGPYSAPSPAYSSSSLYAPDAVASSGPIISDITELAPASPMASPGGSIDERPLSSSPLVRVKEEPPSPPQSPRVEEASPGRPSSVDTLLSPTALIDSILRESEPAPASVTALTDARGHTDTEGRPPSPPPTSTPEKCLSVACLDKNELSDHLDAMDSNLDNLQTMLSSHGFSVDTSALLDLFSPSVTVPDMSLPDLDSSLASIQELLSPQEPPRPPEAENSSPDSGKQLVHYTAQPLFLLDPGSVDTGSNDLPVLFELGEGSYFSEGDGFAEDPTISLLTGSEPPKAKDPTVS
# Sequence of ELF4 (Q99607 whole entry): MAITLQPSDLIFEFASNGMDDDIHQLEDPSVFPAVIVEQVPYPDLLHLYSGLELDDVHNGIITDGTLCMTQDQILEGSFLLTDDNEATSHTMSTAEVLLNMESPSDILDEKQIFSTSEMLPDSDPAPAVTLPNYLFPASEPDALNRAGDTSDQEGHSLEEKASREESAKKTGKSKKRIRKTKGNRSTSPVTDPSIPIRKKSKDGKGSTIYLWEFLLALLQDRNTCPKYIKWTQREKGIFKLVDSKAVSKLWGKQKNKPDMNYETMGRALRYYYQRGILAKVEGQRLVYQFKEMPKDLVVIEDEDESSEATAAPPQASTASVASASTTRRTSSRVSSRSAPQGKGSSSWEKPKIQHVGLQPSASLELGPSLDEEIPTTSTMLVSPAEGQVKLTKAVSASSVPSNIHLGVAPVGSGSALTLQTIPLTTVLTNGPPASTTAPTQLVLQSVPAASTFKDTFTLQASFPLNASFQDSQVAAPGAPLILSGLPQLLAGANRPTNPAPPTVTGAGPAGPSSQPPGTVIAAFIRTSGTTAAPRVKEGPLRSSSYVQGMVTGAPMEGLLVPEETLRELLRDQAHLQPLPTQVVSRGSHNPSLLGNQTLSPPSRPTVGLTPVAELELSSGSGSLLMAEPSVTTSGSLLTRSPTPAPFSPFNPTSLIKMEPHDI
# Sequence of CRX (O43186 whole entry): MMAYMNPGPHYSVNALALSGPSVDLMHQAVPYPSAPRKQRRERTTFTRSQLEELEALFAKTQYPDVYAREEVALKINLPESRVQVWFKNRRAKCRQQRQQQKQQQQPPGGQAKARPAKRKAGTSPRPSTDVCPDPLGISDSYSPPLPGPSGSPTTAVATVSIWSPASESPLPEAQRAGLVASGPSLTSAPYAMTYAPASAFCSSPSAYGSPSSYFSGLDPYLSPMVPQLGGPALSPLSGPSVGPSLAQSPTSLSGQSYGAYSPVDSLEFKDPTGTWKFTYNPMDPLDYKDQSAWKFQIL
# Sequence of ETV1 (P50549 whole entry): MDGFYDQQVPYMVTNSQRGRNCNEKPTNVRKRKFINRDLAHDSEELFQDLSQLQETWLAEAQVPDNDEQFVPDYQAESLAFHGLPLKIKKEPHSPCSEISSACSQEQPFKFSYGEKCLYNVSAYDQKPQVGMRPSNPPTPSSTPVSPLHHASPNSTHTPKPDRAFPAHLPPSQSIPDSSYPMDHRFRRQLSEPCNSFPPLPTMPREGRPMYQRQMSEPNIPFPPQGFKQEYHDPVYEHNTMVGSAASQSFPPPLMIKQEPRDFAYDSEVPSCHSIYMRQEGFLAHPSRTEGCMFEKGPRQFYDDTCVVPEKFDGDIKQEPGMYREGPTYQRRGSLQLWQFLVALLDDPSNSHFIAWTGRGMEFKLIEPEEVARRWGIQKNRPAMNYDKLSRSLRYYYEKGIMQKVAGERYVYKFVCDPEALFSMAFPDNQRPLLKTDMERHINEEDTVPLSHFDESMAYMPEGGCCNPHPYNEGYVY
sequence,measurement,setting,value
TCCCCG,binding signal,[1],"1.17 fold enrichment (6-mer frequency, TF over GST control)"
same,binding signal,[2],"1.22 fold enrichment (6-mer frequency, TF over GST control)"
same,binding signal,[3],"1.16 fold enrichment (6-mer frequency, TF over GST control)"
same,binding signal,[4],"1.04 fold enrichment (6-mer frequency, TF over GST control)"
same,binding signal,[5],"1.22 fold enrichment (6-mer frequency, TF over GST control)"
same,binding signal,[6],"1.12 fold enrichment (6-mer frequency, TF over GST control)"
same,binding signal,[7],"1.26 fold enrichment (6-mer frequency, TF over GST control)"
same,binding signal,[8],"1.27 fold enrichment (6-mer frequency, TF over GST control)"
same,binding signal,[9],"1.21 fold enrichment (6-mer frequency, TF over GST control)"
same,binding signal,[10],"1.13 fold enrichment (6-mer frequency, TF over GST control)"
same,binding signal,[11],"1.21 fold enrichment (6-mer frequency, TF over GST control)"
same,binding signal,[12],"1.17 fold enrichment (6-mer frequency, TF over GST control)"
same,binding signal,[13],"1.11 fold enrichment (6-mer frequency, TF over GST control)"
same,binding signal,[14],"1.14 fold enrichment (6-mer frequency, TF over GST control)"
same,binding signal,[15],"1.15 fold enrichment (6-mer frequency, TF over GST control)"
same,binding signal,[16],"1.24 fold enrichment (6-mer frequency, TF over GST control)"
same,binding signal,[17],"1.27 fold enrichment (6-mer frequency, TF over GST control)"
same,binding signal,[18],"1.13 fold enrichment (6-mer frequency, TF over GST control)"
